Bioassay records as filed in PubChem BioAssay.
This is a sample that favours compounds with a hit; in the whole collection about 3.3% have one here.
BRCT inh green = inhibitors of human BRCA1 BRCT-phosphoprotein interaction (green fluorophore); Potency, µM (titrated, usually from 76.9 µM), for the others: at the highest dose activity change, negative = inhibition, hits mostly inhibitors; actives 0.05% (n = 75,000); BRCA1 BRCT-phosphopeptide binding, green fluorescence polarization;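 note: potency is the fitted concentration of half-maximal effect; plate controls were peptide without protein for full effect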
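Fluorescence polarization: His-tagged BRCT (~35 kDa BRCA1 C-terminus, 250 nM) bound to 100 nM fluorescein-labeled phosphorylated 10-aa BACH1 peptide, pH 7.3 phosphate buffer with DTT and Tween 20. Compounds incubated 12 min at room temperature; inhibition read as lowered polarization.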
HEK293 cAMP cs = raises cAMP in parental HEK293 cells, TSHR agonist counter-screen. parental HEK293 CNG cAMP sensor, membrane potential fluorescence. Potency, µM (highest dose often 57.1 µM), for inactives: at the top dose activation, actives largely listed as activators. actives 2.5% (n = 73,000); note: potency is the fitted concentration of half-maximal effect; % of control where 0% means no effect; nearly all actives have a fitted effect of over 55% in size
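Parental HEK 293 cells stably expressing a cAMP-gated CNG channel were loaded with membrane potential dye containing 100 uM RO 20-1724 for 60 min. Compound added for 30 min; depolarization read as fluorescence intensity at 590 nm.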
TSHR agonist = activates the human thyroid stimulating hormone receptor. Potency, µM (series often up to 57.1 µM), without a hit: top-dose activation, hits mostly activators. HEK293-CNG-TSHR cells (CNG channel as cAMP sensor), membrane potential dye, cAMP. P16473. AID 926. actives 0.48% (n = 73,000); active = well fitted activation curve with a large enough effect in the main read-out, with a control signal flat, not every such curve was filed as active; inconclusive = small, poorly fitted or top-dose-only effect, or a change in a side signal; inactive = no such curve, though single readings can be large or run the other way; % of control where 0% means no effect;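 note: the control signal comes from parental cells without the receptor; potency is the fitted concentration of half-maximal effect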
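HEK 293 cells stably expressing TSHR and a cAMP-gated CNG channel; parental CNG-only cells as counterscreen. Cells preloaded 60 min with membrane potential dye plus 100 uM RO 20-1724, then compound 30 min; fluorescence read at 590 nm.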
Hsp90 Hop PPI = changes Hsp90-Hop TPR2A binding signal, up or down; AlphaScreen TPR2A-His6 binding biotin-Hsp90 C-terminal peptide; Potency, µM (top dose mostly 57 µM), for inactives: at the highest dose activity change, negative = inhibition; actives 0.44% (n = 71,000); AID 595; active = well fitted curve in either direction with a large enough effect; inconclusive = small, poorly fitted or top-dose-only effect, or another doubt; note: potency is the fitted concentration of half-maximal effect; % is set by controls: 0 for no effect and ±100 for the full control effect
YjeE inh = displaces an ADP probe from E. coli YjeE (TsaE). P0AF67. purified YjeE enzyme, qHTS inhibition assay. Potency, µM. actives 0.05% (n = 71,000)
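Fluorescence polarization of a BODIPY Texas Red–ADP probe (2 uM) bound to purified YjeE (10 uM) was read after 15 min room-temperature incubation with compounds. Loss of polarization marks inhibitors; ADP serves as titrated control.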
BRCT inh red = BRCT-phosphoprotein interaction inhibition (red fluorophore) | P38398 | BRCT-phosphopeptide binding, red fluorescence polarization | Potency, µM (top dose mostly 76.9 µM), for the others: at the top dose activity change, negative = inhibition, actives largely listed as inhibitors | actives 0.03% (n = 75,000); note: % is set by controls: 0 for no effect and ±100 for the full control effect
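Rhodamine-labelled pBACH1 10-mer (100 nM) bound to BRCT domain (100 nM) at pH 7.3; compounds incubated 12 min room temperature, polarization read. Free peptide defines full inhibition; unlabelled decapeptide titrated as control.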
* marks the source's active call; other numbers are inactive results; i = inactive; u = inconclusive; x = no result given; [ ] = dose if it differs, or a comment. Unless noted, calls come from the whole dose curve; as a rule, active = well fitted curve in the direction sought with a large enough effect; inconclusive = small, poorly fitted or top-dose-only effect, or another doubt; inactive = no such curve, though single readings can be large; an effect the other way counts as inactive or inconclusive.

SMILES	BRCT inh green	HEK293 cAMP cs	TSHR agonist	Hsp90 Hop PPI	YjeE inh	BRCT inh red
C/C=C\C1=C(CO)C(=O)C2O[C@]2(CC=C(C)C)C1=O (some centres not stated)	0.3%[15.4 µM]	9.3%[11.4 µM]	3.8%[11.4 µM]	x	x	0.9%[15.4 µM]
CC(=O)[C@@]1(O)Cc2c(O)c3c(c(O)c2[C@H](O[C@H]2C[C@H](N)[C@H](O)[C@H](C)O2)C1)C(=O)c1ccccc1C3=O	-24.9%	u	u	u	50.1µM*	12.6µM*
CC(C)CNC(=O)COC(=O)c1cc(S(=O)(=O)N2CCCCC2)ccc1N1CCOCC1	-2.0%	3.4%	-2.2%[11.4 µM]	0.9%	i	0.4%
CC(=O)Nc1cc(CN2CCCCC2)c(O)c2ncccc12	-2.5%[15.4 µM]	20.9%[11.4 µM]	-1.7%[11.4 µM]	3.98µM*	i	-0.7%[15.4 µM]
COc1cc2c(cc1OC)[C@@H]1C(=O)c3ccc4c(c3O[C@@H]1CO2)C=CC(C)(C)O4	3.1%	20µM*	u	u	i	1.2%
C=CCn1c(SCC(=O)N2CCN(C(=O)c3ccco3)CC2)nc2sc(CC)cc2c1=O	8.8%	13.5%	3.3%	-12.2%	i	-0.3%
CC(C)C[C@@H](CC(=O)N[C@@H](CCCN)CC(=O)N[C@@H]1CCCC[C@H]1C(=O)N[C@H](CC(=O)N[C@@H](CCC(=O)O)CC(=O)O)Cc1ccccc1)NC(=O)[C@@H]1CCCC[C@H]1N	x	u	u	-11.2%	u	x
COC(=O)c1cc2c(C)nn(-c3ccccc3)c2s1	0.9%	29.5%	15.9%	16.4%	i	-1.9%
COc1cccc(C(c2nnnn2CCc2ccccc2)N2CCN(c3ccccc3)CC2)c1OC (configuration not stated)	0.4%	7.94µM*	u	-10.0%	i	0.1%
O=C(NCCN1CCN(C(=O)NC2CCCCC2)CC1)NC1CCCCC1	-0.9%	16.2%	-3.0%	-4.1%	i	-0.1%
Cc1cc(C(=O)CSc2nnc(-c3ccco3)o2)c(C)n1-c1ccc2c(c1)OCCO2	0.5%	15.8µM*	u	-7.1%	i	0.1%
CCCCCOc1ccc(C(=O)N(Cc2ccco2)C2CCS(=O)(=O)C2)cc1 (configuration not stated)	0.6%	25.1µM*	u	-3.6%	i	0.8%
O=C1c2ccccc2NC2CCCCC12 (configuration not stated)	0.0%	5.01µM*	u	-4.7%	i	1.0%
CCOc1ccc(C2C=C(c3ccc(C)cc3)Nc3nnnn32)cc1 (configuration not stated)	-1.0%	18.4%	19.9%	14.3%	i	0.9%
CCOC(=O)c1oc2ccc(S(=O)(=O)N3CCOCC3)cc2c1C	1.6%	3.3%	10.7%	-2.5%	i	1.2%
CC(NC(=O)CSc1n[nH]c(=O)n1C1CC1)C12CC3CC(CC(C3)C1)C2 (configuration not stated)	-1.6%	7.6%	3.3%	-13.8%	i	0.9%
CCN(CC)CCn1c(-c2ccccc2)nc2c(NCCO)nc(C)nc21	-2.0%	14.5%	6.5%	-6.1%	i	0.4%
Cc1nnsc1NC(=O)OCC(C)C	2.6%	12.6µM*	u	-7.5%	i	0.0%
COC(=O)NC(CC(C)=O)c1cccs1 (configuration not stated)	-2.2%[15.4 µM]	-5.1%[11.4 µM]	-4.9%[11.4 µM]	x	x	-1.3%[15.4 µM]
CCCC[C@@H]1C[C@H]1C(NC(=O)c1ccccc1)c1ccc(C(=O)OC)cc1 (some centres not stated)	-2.7%	15.8µM*	u	0.2%	i	-0.7%
C[C@H]1C[C@@H]2[C@H]3CCC4=CC(=O)C=C[C@@]4(C)[C@]3(Cl)[C@@H](Cl)C[C@]2(C)[C@]1(O)C(=O)COP(=O)(O)O	x	6.4%[11.4 µM]	-0.3%[11.4 µM]	1.3%[11 µM]	i	x
COc1cccc(-c2nc(NC3CC3)c3ccccc3n2)c1	-4.5%	6.0%	x	u	i	-1.8%
Cc1cc(C)n(-c2nnc(C)n2/N=C/c2cc(Br)ccc2OCc2ccccc2)n1	4.0%	3.16µM*	u	-13.3%[11 µM]	i	-0.3%
CCNc1ncc2ncc(=O)n(Cc3ccc(F)cc3)c2n1	-1.0%	u	u	4.7%	i	0.8%
Cc1nc2cnc(Oc3cccc(Cl)c3)nc2n(CCc2ccccc2)c1=O	0.4%	3.16µM*	u	-3.3%	i	0.1%
SMILES	BRCT inh green	HEK293 cAMP cs	TSHR agonist	Hsp90 Hop PPI	YjeE inh	BRCT inh red
COc1c(-c2ccccc2)oc2c(ccc3occc32)c1=O	0.9%	39.8µM*	u	3.3%	i	-2.3%
COC(=O)c1nc2cc(C)ccn2c1F	-2.0%	-1.8%	0.6%	-0.2%	i	-1.0%
CC1(C)CC(=O)c2cc(C(=O)NCc3ccco3)c(=O)n(-c3ccc(Cl)cc3)c2C1	0.8%	u	u	-2.0%	i	-0.6%
C[C@@H](Cc1ccccc1)Nc1ncnc2c1ncn2[C@@H]1O[C@@H](CO)[C@H](O)[C@@H]1O	-3.8%	25.1µM*	u	-14.6%	i	-1.4%
CCOC(=O)N1CCN(c2nc(C(F)(F)F)nc3c(C)cc(C)cc23)CC1	1.5%	u	u	2.6%	i	-1.4%
CCOC(=O)c1c(C)noc1CP(=O)(c1ccccc1)c1ccccc1	-0.2%	12.6µM*	u	0.0%	i	0.1%
Cc1ccc(-c2noc(COc3ccccc3C)n2)cc1	-0.4%	25.1µM*	u	26.9%	i	-1.9%
COc1ccc(CNc2ncncc2-c2ccc(N(C)C)cc2)c(OC)c1	-1.1%	u	u	-27.5%	i	-0.8%
CC(=O)O[C@H]1CC[C@@]2(C)[C@@H](CC[C@@]3(C)[C@H]2C(=O)C=C2[C@H]4C[C@](C)(C(=O)OCCN5CCCCC5)CC[C@]4(C)CC[C@@]23C)C1(C)C	x	-3.1%	-4.2%	-3.9%	i	x
COc1cccc2c(=O)n(CC(=O)NC3CCCC3)ccc12	-2.8%	1.2%	1.26µM*	-2.0%	i	-1.3%
Cc1ccc(-n2c3c(cc(C(=O)NCc4ccco4)c2=O)C(=O)CC(C)(C)C3)cc1	0.8%	21.1%[11.4 µM]	3.98µM*	u	i	-3.1%
Cc1ccc2c(c1)N(CC(=O)N(Cc1ccc3c(c1)OCO3)CC1CCCO1)C(=O)C(C)O2 (configuration not stated)	-1.2%	20µM*	u	-4.9%	i	1.7%
c1ccc(C2=Nn3c(nnc3-c3cc(-c4ccccc4)n[nH]3)SC2)cc1	4.0%	25.1µM*	u	-6.3%	i	-1.5%
Cc1nn(-c2ccccc2)c2sc(C(=O)N(CC(=O)NC(C)(C)C)Cc3ccco3)cc12	-0.1%	15.8µM*	u	-9.7%	i	-2.2%
C=COCCn1c(-c2nonc2N)nc2ccccc21	0.6%	25.1µM*	u	3.2%	i	2.0%
COCC(C)n1c(C)cc(C(=O)COC(=O)c2c(NC(C)=O)sc(C)c2C)c1C (configuration not stated)	-2.3%	4.1%	12.6µM*	-3.1%	i	-1.5%
